# How the values were obtained:
# Test in all cases: DAPPL (digital affinity profiling via proximity ligation, sequencing); 10 mM Tris-HCl pH 7.5, 50 mM NaCl, 1 mM DTT, 4% glycerol, room temperature, 30 min; GST-TFs on glutathione beads, 16-mer random dsDNA library, 0.1% formaldehyde crosslink after washing; high values mean tight binding
# FLI1 = biological target: T1, FLI1 (Homo sapiens, UniProt Q01543 1-452); conditions: protein: recombinant; tags: N-terminal GST; dsDNA, one strand shown
# T1 sequence: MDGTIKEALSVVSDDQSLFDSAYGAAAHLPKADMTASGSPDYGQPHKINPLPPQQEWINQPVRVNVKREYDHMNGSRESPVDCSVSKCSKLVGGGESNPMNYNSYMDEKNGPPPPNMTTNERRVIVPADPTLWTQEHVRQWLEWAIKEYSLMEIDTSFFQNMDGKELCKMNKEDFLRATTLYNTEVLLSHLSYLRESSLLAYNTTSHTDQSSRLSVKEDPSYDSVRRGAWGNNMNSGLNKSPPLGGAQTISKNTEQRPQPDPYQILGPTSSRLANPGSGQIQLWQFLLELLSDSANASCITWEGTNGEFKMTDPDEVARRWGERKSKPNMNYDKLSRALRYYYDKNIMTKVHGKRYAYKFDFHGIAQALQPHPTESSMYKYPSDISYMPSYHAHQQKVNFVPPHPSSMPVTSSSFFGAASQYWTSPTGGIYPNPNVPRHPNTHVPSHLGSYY
# Procedure, shortened: (§1)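 GST fusions of human transcription factors were expressed in yeast and captured with glutathione beads. Once given DNA barcodes and pooled alongside a tag-only sample, they were incubated for 30 min at room temperature with 200 nmole of a random double-stranded 16-mer DNA library in Tris/NaCl/DTT/glycerol buffer, then washed, crosslinked (0.1% formaldehyde), proximity-ligated, PCR-amplified and sequenced on an Illumina NextSeq500. The binding signal of each hexamer is its read frequency for a factor divided by its frequency for the tag-only sample.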
# ELK1 = biological target: T2, ELK1 (Homo sapiens, UniProt P19419 1-428); conditions: protein: recombinant; tags: N-terminal GST; dsDNA, one strand shown
# T2 sequence: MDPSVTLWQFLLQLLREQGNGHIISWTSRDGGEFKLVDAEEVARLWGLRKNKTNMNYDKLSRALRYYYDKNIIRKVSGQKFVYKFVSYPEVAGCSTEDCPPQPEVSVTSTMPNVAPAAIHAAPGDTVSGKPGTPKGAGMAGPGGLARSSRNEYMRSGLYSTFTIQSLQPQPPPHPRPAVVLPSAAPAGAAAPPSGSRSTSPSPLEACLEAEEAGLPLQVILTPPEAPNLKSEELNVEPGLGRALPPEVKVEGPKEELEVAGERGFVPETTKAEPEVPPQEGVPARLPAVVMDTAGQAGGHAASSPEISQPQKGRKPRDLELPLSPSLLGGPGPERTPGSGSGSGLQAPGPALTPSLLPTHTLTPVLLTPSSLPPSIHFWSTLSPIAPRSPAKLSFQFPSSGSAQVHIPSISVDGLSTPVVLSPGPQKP
# Procedure, shortened: as §1
# GABPA = biological target: T3, GABPA (Homo sapiens, UniProt Q06546 1-454); conditions: protein: recombinant; tags: N-terminal GST; dsDNA, one strand shown
# T3 sequence: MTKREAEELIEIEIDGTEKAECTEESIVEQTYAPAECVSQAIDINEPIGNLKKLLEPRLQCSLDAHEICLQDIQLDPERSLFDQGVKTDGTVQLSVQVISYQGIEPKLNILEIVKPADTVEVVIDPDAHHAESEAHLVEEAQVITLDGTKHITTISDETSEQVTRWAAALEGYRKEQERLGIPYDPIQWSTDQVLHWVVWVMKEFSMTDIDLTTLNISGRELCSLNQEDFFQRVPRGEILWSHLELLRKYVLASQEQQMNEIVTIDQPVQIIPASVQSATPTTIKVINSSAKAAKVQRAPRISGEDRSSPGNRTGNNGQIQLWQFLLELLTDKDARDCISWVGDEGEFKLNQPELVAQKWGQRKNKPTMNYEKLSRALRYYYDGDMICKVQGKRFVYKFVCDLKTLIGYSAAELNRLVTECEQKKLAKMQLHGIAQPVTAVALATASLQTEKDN
# Procedure, shortened: as §1
# ERG = biological target: T4, ERG (Homo sapiens, UniProt P11308 1-479); conditions: protein: recombinant; tags: N-terminal GST; dsDNA, one strand shown
# T4 sequence: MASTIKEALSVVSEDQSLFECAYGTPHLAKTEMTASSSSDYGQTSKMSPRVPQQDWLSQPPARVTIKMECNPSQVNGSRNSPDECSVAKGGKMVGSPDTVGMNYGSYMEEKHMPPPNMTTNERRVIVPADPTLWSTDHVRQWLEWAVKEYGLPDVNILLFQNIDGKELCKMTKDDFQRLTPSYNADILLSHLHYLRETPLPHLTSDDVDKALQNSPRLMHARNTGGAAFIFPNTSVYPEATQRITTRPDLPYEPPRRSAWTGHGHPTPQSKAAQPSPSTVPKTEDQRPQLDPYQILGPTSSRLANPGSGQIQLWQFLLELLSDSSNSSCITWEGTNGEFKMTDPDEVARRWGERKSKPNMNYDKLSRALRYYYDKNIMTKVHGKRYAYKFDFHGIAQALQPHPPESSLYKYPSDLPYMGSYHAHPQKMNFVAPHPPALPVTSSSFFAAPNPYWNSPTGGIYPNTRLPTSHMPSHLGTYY
# Procedure, shortened: as §1
# ELF1 = ELF1 (Homo sapiens, UniProt P32519 1-619); conditions: protein: recombinant; tags: N-terminal GST; dsDNA, one strand shown
# ELF1, sequence (P32519 whole entry): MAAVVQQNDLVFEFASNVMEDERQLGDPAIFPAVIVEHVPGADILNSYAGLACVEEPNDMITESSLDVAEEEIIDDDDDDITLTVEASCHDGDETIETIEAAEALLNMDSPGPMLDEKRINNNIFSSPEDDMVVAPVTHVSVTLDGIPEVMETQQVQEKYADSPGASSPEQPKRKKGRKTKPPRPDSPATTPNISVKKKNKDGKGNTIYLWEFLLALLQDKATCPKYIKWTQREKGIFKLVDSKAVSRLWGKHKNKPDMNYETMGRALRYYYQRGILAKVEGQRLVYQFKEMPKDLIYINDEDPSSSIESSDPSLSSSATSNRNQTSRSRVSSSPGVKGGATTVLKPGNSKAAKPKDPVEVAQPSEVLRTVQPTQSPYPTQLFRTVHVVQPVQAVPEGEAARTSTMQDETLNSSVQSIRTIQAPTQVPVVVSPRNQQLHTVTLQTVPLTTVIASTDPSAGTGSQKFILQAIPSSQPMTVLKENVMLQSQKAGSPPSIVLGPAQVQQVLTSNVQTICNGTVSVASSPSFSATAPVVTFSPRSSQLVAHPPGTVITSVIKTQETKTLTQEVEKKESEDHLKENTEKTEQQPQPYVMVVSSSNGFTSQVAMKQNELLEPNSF
# Procedure, shortened: as §1
# EHF = biological target: T5, EHF (Homo sapiens, UniProt Q9NZC4 1-300); conditions: protein: recombinant; tags: N-terminal GST; dsDNA, one strand shown
# T5 sequence: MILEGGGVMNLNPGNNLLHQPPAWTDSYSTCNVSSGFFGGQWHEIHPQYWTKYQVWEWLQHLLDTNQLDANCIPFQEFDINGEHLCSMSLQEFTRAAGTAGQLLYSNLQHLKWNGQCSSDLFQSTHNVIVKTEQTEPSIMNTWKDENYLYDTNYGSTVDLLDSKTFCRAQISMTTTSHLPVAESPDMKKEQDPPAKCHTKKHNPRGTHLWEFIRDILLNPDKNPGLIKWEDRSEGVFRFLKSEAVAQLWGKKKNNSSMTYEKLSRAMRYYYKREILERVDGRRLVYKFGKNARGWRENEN
# Procedure, shortened: as §1
# SPI1 = SPI1 (Homo sapiens, UniProt P17947 1-270); conditions: protein: recombinant; tags: N-terminal GST; dsDNA, one strand shown
# Procedure, shortened: as §1
# SPIB = SPIB (Homo sapiens, UniProt Q01892 1-262); conditions: protein: recombinant; tags: N-terminal GST; dsDNA, one strand shown
# SPIB, sequence (Q01892 whole entry): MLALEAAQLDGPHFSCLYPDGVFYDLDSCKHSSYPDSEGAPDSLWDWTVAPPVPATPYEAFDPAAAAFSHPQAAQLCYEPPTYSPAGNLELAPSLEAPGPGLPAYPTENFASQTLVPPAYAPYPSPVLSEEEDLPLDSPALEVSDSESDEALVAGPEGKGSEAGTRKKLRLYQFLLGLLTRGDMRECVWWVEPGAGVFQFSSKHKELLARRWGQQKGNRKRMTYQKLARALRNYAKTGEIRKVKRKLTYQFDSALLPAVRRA
# Procedure, shortened: as §1
# ELK3 = biological target: T6, ELK3 (Homo sapiens, UniProt P41970 1-407); conditions: protein: recombinant; tags: N-terminal GST; dsDNA, one strand shown
# T6 sequence: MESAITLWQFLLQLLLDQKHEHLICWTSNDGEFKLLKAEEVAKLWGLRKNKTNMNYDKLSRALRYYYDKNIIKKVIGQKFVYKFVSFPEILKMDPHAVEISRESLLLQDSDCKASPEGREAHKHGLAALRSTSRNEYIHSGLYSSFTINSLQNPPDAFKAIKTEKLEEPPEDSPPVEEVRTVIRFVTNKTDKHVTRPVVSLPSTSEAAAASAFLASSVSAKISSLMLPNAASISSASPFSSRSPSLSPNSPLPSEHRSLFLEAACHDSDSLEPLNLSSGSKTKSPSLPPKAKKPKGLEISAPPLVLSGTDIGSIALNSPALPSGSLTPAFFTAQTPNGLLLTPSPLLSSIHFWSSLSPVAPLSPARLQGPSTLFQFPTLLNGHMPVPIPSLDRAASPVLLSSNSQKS
# Procedure, shortened: as §1
# FEV = biological target: T7, FEV (Homo sapiens, UniProt Q99581 1-238); conditions: protein: recombinant; tags: N-terminal GST; dsDNA, one strand shown
# T7 sequence: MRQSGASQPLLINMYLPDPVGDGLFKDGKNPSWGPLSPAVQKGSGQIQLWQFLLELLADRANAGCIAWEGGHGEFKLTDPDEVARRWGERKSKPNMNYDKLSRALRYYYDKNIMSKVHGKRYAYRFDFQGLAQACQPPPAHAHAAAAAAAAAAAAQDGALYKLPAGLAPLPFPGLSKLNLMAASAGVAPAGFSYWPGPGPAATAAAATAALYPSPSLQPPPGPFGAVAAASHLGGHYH
# Procedure, shortened: as §1
# ETV5 = ETV5 (Homo sapiens, UniProt P41161 1-510); conditions: protein: recombinant; tags: N-terminal GST; dsDNA, one strand shown
# ETV5, sequence (P41161 whole entry): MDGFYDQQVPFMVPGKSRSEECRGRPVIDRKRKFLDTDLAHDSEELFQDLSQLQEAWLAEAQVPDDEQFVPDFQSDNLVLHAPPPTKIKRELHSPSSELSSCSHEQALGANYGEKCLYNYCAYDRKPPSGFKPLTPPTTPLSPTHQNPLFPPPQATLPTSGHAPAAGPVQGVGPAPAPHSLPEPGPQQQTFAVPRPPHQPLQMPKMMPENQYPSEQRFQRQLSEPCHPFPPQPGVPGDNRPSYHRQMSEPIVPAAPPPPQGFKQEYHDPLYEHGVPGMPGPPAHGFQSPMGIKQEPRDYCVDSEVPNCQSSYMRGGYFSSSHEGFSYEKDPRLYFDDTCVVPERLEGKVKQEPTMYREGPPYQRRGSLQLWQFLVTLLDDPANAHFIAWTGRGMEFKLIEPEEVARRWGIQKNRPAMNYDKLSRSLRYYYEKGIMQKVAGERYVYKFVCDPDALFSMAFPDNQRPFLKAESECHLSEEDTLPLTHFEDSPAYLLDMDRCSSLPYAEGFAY
# Procedure, shortened: as §1
# HSF1 = HSF1 (Homo sapiens, UniProt Q00613 1-529); conditions: protein: recombinant; tags: N-terminal GST; chain copies: 3; dsDNA, one strand shown
# HSF1, sequence (Q00613 whole entry): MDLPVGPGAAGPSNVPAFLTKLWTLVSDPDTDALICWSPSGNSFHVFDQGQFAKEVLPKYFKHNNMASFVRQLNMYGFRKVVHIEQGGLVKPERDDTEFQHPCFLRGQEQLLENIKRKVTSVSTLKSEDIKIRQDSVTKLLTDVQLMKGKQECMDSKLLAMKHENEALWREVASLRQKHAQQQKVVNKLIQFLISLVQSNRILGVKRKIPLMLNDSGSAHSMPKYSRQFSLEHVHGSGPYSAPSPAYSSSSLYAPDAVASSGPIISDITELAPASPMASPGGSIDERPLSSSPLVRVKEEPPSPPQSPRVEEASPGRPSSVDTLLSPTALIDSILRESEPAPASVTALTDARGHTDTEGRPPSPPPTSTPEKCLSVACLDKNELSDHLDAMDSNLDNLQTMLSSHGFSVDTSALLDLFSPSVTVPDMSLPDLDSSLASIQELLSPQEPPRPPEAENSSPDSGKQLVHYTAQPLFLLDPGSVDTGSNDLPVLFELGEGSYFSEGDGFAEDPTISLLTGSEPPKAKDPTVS
# Procedure, shortened: as §1
# SPIC = biological target: T8, SPIC (Homo sapiens, UniProt Q8N5J4 1-248); conditions: protein: recombinant; tags: N-terminal GST; dsDNA, one strand shown
# T8 sequence: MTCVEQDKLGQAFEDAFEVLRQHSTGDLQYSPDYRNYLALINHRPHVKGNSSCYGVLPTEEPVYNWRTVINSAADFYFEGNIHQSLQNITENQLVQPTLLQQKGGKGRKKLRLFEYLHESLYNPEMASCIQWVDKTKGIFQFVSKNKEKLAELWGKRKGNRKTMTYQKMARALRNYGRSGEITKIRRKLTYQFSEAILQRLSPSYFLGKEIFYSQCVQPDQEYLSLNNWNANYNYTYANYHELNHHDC
# Procedure, shortened: as §1
# ELF4 = ELF4 (Homo sapiens, UniProt Q99607 1-663); conditions: protein: recombinant; tags: N-terminal GST; dsDNA, one strand shown
# ELF4, sequence (Q99607 whole entry): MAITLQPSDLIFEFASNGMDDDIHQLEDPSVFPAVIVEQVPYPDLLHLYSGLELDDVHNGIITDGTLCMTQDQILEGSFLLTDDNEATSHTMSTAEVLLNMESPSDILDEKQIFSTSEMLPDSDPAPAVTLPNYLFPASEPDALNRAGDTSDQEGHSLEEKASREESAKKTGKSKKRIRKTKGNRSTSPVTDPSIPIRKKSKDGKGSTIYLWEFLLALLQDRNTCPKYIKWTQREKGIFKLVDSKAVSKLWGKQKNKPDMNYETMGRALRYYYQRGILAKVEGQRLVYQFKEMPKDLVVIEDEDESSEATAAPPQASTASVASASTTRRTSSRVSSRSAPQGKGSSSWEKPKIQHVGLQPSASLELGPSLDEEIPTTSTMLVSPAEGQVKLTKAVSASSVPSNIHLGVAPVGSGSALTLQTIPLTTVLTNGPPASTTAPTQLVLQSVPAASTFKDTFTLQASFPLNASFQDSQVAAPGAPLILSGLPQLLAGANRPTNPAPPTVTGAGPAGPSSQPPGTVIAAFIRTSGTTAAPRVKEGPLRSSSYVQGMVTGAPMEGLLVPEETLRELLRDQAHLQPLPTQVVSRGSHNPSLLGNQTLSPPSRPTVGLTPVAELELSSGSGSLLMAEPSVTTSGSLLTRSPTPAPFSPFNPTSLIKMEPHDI
# Procedure, shortened: as §1
# ELK4 = biological target: T9, ELK4 (Homo sapiens, UniProt P28324-2 1-405); conditions: protein: recombinant; tags: N-terminal GST; dsDNA, one strand shown
# T9 sequence: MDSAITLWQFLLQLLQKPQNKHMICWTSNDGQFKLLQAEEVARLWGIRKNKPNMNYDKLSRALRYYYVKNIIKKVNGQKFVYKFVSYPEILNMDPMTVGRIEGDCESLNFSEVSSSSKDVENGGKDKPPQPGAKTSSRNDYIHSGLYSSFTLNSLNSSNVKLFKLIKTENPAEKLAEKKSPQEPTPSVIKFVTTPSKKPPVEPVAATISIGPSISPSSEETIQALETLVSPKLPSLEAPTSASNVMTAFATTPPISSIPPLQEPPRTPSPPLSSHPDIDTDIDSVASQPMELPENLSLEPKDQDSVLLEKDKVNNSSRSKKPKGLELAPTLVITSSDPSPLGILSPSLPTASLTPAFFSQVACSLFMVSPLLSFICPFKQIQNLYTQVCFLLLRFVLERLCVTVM
# Procedure, shortened: as §1
# ETV2 = biological target: T10, ETV2 (Homo sapiens, UniProt O00321 1-342); conditions: protein: recombinant; tags: N-terminal GST; dsDNA, one strand shown
# T10 sequence: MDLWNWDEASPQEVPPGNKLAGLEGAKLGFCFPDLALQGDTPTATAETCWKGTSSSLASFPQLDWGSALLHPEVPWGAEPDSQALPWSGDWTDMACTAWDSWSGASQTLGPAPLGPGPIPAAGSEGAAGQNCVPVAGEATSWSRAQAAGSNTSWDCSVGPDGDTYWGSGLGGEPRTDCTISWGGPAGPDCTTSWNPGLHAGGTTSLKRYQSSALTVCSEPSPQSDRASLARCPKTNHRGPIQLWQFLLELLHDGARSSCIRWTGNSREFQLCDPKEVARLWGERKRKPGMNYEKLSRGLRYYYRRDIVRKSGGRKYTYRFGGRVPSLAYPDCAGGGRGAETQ
# Procedure, shortened: as §1
# ELF3 = biological target: T11, ELF3 (Homo sapiens, UniProt P78545 1-371); conditions: protein: recombinant; tags: N-terminal GST; dsDNA, one strand shown
# T11 sequence: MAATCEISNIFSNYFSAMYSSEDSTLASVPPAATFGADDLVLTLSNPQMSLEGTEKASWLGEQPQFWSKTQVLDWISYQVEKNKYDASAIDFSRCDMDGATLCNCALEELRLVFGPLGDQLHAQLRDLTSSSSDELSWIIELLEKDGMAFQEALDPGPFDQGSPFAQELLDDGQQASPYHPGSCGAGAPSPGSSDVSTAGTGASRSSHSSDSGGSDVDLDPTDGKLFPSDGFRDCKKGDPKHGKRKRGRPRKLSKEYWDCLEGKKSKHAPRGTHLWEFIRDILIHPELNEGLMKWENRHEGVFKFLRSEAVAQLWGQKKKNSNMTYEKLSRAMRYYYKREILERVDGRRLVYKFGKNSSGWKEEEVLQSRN
# Procedure, shortened: as §1
# CRX = CRX (Homo sapiens, UniProt O43186 1-299); conditions: protein: recombinant; tags: N-terminal GST; dsDNA, one strand shown
# CRX, sequence (O43186 whole entry): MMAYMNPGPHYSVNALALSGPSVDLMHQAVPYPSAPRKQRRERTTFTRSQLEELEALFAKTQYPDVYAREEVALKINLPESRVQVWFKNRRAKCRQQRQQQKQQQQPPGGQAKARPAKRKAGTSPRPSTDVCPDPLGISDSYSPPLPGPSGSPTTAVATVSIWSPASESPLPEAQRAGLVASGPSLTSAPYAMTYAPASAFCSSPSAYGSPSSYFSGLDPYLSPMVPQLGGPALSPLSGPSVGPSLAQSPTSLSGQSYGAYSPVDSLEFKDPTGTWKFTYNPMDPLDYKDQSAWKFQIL
# Procedure, shortened: as §1
# ETV1 = ETV1 (Homo sapiens, UniProt P50549 1-477); conditions: protein: recombinant; tags: N-terminal GST; dsDNA, one strand shown
# ETV1, sequence (P50549 whole entry): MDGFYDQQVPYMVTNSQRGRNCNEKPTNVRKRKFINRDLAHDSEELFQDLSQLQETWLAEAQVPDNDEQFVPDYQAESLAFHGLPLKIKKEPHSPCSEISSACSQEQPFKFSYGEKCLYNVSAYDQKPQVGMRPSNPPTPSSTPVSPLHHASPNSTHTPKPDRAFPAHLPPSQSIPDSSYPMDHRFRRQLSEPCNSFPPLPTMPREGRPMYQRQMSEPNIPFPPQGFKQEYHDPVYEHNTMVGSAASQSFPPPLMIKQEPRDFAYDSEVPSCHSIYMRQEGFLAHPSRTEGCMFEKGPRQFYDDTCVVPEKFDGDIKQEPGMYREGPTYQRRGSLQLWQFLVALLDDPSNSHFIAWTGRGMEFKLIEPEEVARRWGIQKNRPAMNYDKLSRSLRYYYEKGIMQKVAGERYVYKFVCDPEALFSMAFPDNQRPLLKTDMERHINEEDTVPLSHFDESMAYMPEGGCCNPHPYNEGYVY
# Procedure, shortened: as §1
sequence,measurement,setting,value
AATTCA,binding signal,FLI1,"1.29 fold enrichment (6-mer frequency, TF over GST control)"
same,binding signal,ELK1,"1.23 fold enrichment (6-mer frequency, TF over GST control)"
same,binding signal,GABPA,"1.35 fold enrichment (6-mer frequency, TF over GST control)"
same,binding signal,ERG,"1.33 fold enrichment (6-mer frequency, TF over GST control)"
same,binding signal,ELF1,"1.31 fold enrichment (6-mer frequency, TF over GST control)"
same,binding signal,EHF,"1.27 fold enrichment (6-mer frequency, TF over GST control)"
same,binding signal,SPI1,"1.29 fold enrichment (6-mer frequency, TF over GST control)"
same,binding signal,SPIB,"1.33 fold enrichment (6-mer frequency, TF over GST control)"
same,binding signal,ELK3,"1.47 fold enrichment (6-mer frequency, TF over GST control)"
same,binding signal,FEV,"1.24 fold enrichment (6-mer frequency, TF over GST control)"
same,binding signal,ETV5,"1.34 fold enrichment (6-mer frequency, TF over GST control)"
same,binding signal,HSF1,"1.34 fold enrichment (6-mer frequency, TF over GST control)"
same,binding signal,SPIC,"1.32 fold enrichment (6-mer frequency, TF over GST control)"
same,binding signal,ELF4,"1.33 fold enrichment (6-mer frequency, TF over GST control)"
same,binding signal,ELK4,"1.26 fold enrichment (6-mer frequency, TF over GST control)"
same,binding signal,ETV2,"1.36 fold enrichment (6-mer frequency, TF over GST control)"
same,binding signal,ELF3,"1.35 fold enrichment (6-mer frequency, TF over GST control)"
same,binding signal,CRX,"1.39 fold enrichment (6-mer frequency, TF over GST control)"
same,binding signal,ETV1,"1.23 fold enrichment (6-mer frequency, TF over GST control)"

# Source: publication PMC7862700, “An all-to-all approach to the identification of sequence-specific readers for epigenetic DNA modifications on cytosine”
